GDH-TPI counter-1: GDH-TPI coupling enzyme inhibitors, primary screen, artefact control for M. tuberculosis FBA inhibitor project, biochemical, absorbance, full deck; GDH-TPI coupled enzyme counterscreen, NADH absorbance; 360,000 compounds, 1.2% hits; inhibition, % at 4.8 µM;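 also: 0% = DMSO wells and 100% = wells lacking the enzyme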
CCHFV vOTU inh: CCHFV vOTU protease inhibitors, primary screen, biochemical, Pep-AMC substrate, fluorescence. Crimean-Congo hemorrhagic fever virus L polyprotein viral ovarian tumor (vOTU) protease …. inhibition, % at 11.5 µM. 370,000 compounds, 0.55% hits. AID 651958, 2012; also: 0% = vehicle wells with enzyme and 100% = no enzyme wells
Mtb FBA inh: Mtb FBA enzyme inhibitors, primary screen, biochemical, fluorescence, strain H37Rv | Fructose-bisphosphate aldolase (Mycobacterium tuberculosis (strain ATCC 25618 / H37Rv)), … | purified M. tuberculosis FBA, fluorescence read-out | inhibition, % at 1 µM | 360,000 compounds, 2.3% hits; in the data active = inhibition above about 27%;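 also: 0% = vehicle and 100% = reference inhibitor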
Target sequence (P9WQA3 whole entry, looked up): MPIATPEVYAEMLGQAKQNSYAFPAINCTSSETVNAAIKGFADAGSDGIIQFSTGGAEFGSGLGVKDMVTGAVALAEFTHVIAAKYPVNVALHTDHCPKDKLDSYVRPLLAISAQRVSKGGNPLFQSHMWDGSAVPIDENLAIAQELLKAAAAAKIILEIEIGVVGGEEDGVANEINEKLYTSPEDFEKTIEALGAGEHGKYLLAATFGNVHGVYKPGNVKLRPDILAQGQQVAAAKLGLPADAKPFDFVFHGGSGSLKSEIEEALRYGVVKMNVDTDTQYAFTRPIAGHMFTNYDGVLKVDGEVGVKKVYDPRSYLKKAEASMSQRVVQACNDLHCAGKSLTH
Vc quorum ag: inducers of Vibrio cholerae quorum light production without autoinducers, primary screen, BH1578 luxS cqsA deficient, single point; V. cholerae BH1578 lux reporter, luminescence, 6 h; activation, % at 18.7 µM; 350,000 compounds, 0.16% hits; in the data active = activation mostly above about 9.7%, no sharp cut-off
Mtb FBA inh conf: M. tuberculosis aldolase blockers, biochemical, fluorescence, strain H37Rv, confirmation; shares compounds with Mtb FBA inh; purified M. tuberculosis FBA, fluorescence read-out; inhibition, % at 1 µM; 5,600 compounds, 78% hits; AID 651616, 2012; in the data active = inhibition above about 27%;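 also: 0% = vehicle wells and 100% = reference inhibitor wells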
GDH-TPI counter-2: GDH-TPI coupling enzyme inhibitors, artefact control for M. tuberculosis FBA inhibitor project, biochemical, fluorescence, high throughput; GDH-TPI coupled enzyme counterscreen; shares compounds with Mtb FBA inh; inhibition, % at 1 µM; 5,600 compounds, 81% hits; in the data active = inhibition above about 10%
* hit, by the source's call; i = inactive; x = not tested or not shown; + = active, no number. The list is not random: actives were taken first. Their share in the collection is about 3.9%. Rule as the data show it, unless noted: active = inhibition above about 30%; inactive = the rest.

SMILES	GDH-TPI counter-1	CCHFV vOTU inh	Mtb FBA inh	Vc quorum ag	Mtb FBA inh conf	GDH-TPI counter-2
COc1ccc2c(CN3CCCCC3)cc(=O)oc2c1	x	-47	44*	x	0	0
CC(OC(=O)c1cccnc1Cl)C(=O)Nc1ccc2c(c1)OCCO2 (stereo not drawn)	-1	-7	35*	i	161*	130*
O=C(Nc1ccccc1)c1ccccc1NC(=O)c1ccccc1[N+](=O)[O-]	3	-3	3	0	x	x
CCN1CCN(c2ccc(S(=O)(=O)N3CCCCC3)cc2NC(=O)CC(NC(C)=O)c2ccccc2)CC1 (stereo not drawn)	0	-19	4	-1	x	x
O=C(O)CN1C(=O)/C(=C/c2cccc(Cl)c2)Oc2ccccc21	18	-46	67*	i	+	+
Cc1ccc([N+](=O)[O-])cc1S(=O)(=O)N1CCN(C)CC1	-1	-12	0	i	x	x
O=C(N/N=C/c1ccc([N+](=O)[O-])o1)c1cc(-c2ccc(-c3ccccc3)cc2)nc2ccccc12	10	7	15	0	x	x
C[C@H](CO)N1C[C@H](C)[C@@H](CN(C)S(C)(=O)=O)Oc2c(NC(=O)Nc3ccc4c(c3)OCO4)cccc2C1=O	4	-1	-1	i	x	x
CCC(=O)Nc1ccc2c(c1)C(=O)N(C)C2=O	16	-38	27*	x	15	6
Cc1ccc(-c2cc(=O)c3ccccc3[nH]2)cc1	0	-1	3	0	x	x
CC1(C(=O)Nc2cccnc2)Cc2c(-c3ccc4c(c3)OCO4)ccnc2O1 (stereo not drawn)	7	-9	37*	0	43*	30*
CCOC(=O)c1c(C)nc(C)c(C(=O)OCC)c1-c1ccccc1	-10	x	-4	1	x	x
CCOc1ccc(-c2cn3ccccc3n2)cc1	4	-16	44*	0	116*	69*
O=C(C1CCCCC1)N1CCC(c2nc3ccccc3[nH]2)CC1	14	-13	2	0	x	x
Cc1cc2nc(-c3ccccc3)cc(=O)n2[nH]1	-10	-31	47*	0	+	+
O=c1oc2cc(Oc3ccc(C(F)(F)F)cc3[N+](=O)[O-])ccc2c2c1CCC2	7	-7	11	0	x	x
COc1ccc2oc(C(=O)OCC(=O)NC(C)c3ccccc3)c(C)c2c1 (stereo not drawn)	-1	1	39*	i	127*	85*
CCOC(=O)c1[nH]c2ccc(OC)cc2c1N=CN(C)C	3	-13	39*	i	+	175*
CC(=O)N=c1c(C#N)cc2c(=O)n3ccccc3nc2n1Cc1ccccc1	-7	-26	28*	-1	122*	108*
CC1CCN(C(=O)c2nc[nH]c2C(=O)N2CCc3ccccc3C2)CC1	-8	-10	-1	0	x	x
O=S(=O)(Nc1ccc(S(=O)(=O)Nc2ncccn2)cc1)c1ccccc1	-9	-13	2	0	x	x
COc1ccc(CNC(=O)C2(C)Cc3c(-c4cccc(C(N)=O)c4)ccnc3O2)cc1OC (stereo not drawn)	-6	-1	-3	i	x	x
Cc1cc(Nc2c(C)n(C)n(-c3ccccc3)c2=O)c2ccccc2n1	16	-16	2	i	x	x
CCOc1ccc(-c2nc(C#N)c(NCc3ccco3)o2)cc1	8	-26	53*	-1	58*	50*
Cc1cc(OC(C)C(=O)NCc2cccnc2)c2c3c(c(=O)oc2c1)CCC3 (stereo not drawn)	6	-6	21	-1	x	x
SMILES	GDH-TPI counter-1	CCHFV vOTU inh	Mtb FBA inh	Vc quorum ag	Mtb FBA inh conf	GDH-TPI counter-2
CCOc1ccc(-c2nc(CCl)cs2)cc1OC	2	0	46*	0	41*	19*
O=C(NCc1ccccc1)Nc1cccn(Cc2ccc(F)cc2)c1=O	-7	-28	14	0	x	x
CCCSc1nc(C)c2cc(C)cc(C)c2n1	-6	10	6	3	x	x
OC[C@@H]1[C@@H](c2ccc(F)cc2)C(c2cccc(Cl)c2)=NN1c1ccccc1	-1	-26	42*	i	41*	36*
c1ccc2c(c1)c1cccc3ccc4cccc2c4c31	21	-16	55*	0	75*	64*
CN1CCC(Oc2ccccc2Sc2ccccc2)CC1	8	7	29*	i	167*	130*
Brc1ccc(-c2cn3c(n2)SCC3)cc1	-5	-2	2	-1	x	x
